Test results from PubChem BioAssay (EPA / NIEHS).
Values joined by “and” are separate entries in the source; they are usually repeats but may differ in a detail not shown here. Equal entries are not always repeated. Results filed as inconclusive are left out. More than one record can exist for a structure, and the calls need not agree. Active and inactive are the calls of the source. The calls were made as follows, unless noted: active = hit-call score of the fitted dose curve at least 0.9, where 1 is the maximum; inactive = score below 0.9.

What was measured:
[1] = read-out: E-selectin (Homo sapiens) (UniProt P16581); assay: BSK_3C_Eselectin: BioMAP Diversity Plus: 3C Assay for Eselectin Biomarker Activity (AID 2283015); settings: primary human endothelial cells (HUVEC); actives raise or lower the signal;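 as to outcome: cell surface E-selectin protein quantified by ELISA 24 h after dosing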
Outline: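 Primary human umbilical vein endothelial cells (3C system) were dosed with chemical and cell-surface E-selectin measured by ELISA 24 h later. Bidirectional curve fitting used DMSO as negative control and baseline.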

[2] = read-out: Interleukin-1 alpha (IL1a), IL1A (gene 3552); assay: BSK_BE3C_IL1a: BioMAP Diversity Plus: BE3C Assay for Interleukin-1 alpha (IL1a) Biomarker Activity (AID 2283016); settings: primary human bronchial epithelial cells; actives raise or lower the signal
Outline: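 IL-1a measured by ELISA after 24 h treatment of human primary bronchial epithelial cells, with gain or loss of signal fitted versus DMSO. Parallel cultures stained with SRB gauge overt cytotoxicity.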

[3] = read-out: Monocyte Chemoattractant Protein-1 (MCP1), CCL2 (gene 6347); assay: BSK_3C_MCP1: BioMAP Diversity Plus: 3C Assay for Monocyte Chemoattractant Protein-1 (MCP1) Biomarker Activity (AID 2283017); settings: primary human endothelial cells (HUVEC); actives raise or lower the signal
Outline: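 Primary human umbilical vein endothelial cells (3C system) were exposed to test chemical for 24 h, after which MCP-1 was quantified by ELISA. Activity was fitted bidirectionally against DMSO as negative control and baseline.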

[4] = read-out: Monocyte Chemoattractant Protein-1 (MCP1), CCL2 (gene 6347); assay: BSK_4H_MCP1: BioMAP Diversity Plus: 4H Assay for Monocyte Chemoattractant Protein-1 (MCP1) Biomarker Activity (AID 2283018); settings: primary human endothelial cells (HUVEC); actives raise or lower the signal
Outline: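 ELISA of MCP-1 (CCL2) 24 h after chemical dosing of HUVEC in the BioMAP 4H system. Gain or loss versus DMSO fitted; parallel SRB staining (560 nm) tracked overt cytotoxicity.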

[5] = read-out: Human Leukocyte Antigen - DR isotype (HLADR), HLA-DRA (gene 3122); assay: BSK_3C_HLADR: BioMAP Diversity Plus: 3C Assay for Human Leukocyte Antigen - DR isotype (HLADR) Biomarker Activity (AID 2283019); settings: primary human endothelial cells (HUVEC); actives raise or lower the signal;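 as to outcome: ELISA of cell-surface HLA-DR on HUVEC 24 h after dosing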
Outline: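 Primary human umbilical vein endothelial cells (3C system) were dosed with compound and cell-surface HLA-DR was quantified by ELISA at 24 h. Activity was fitted bidirectionally against DMSO as negative control and baseline.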

[6] = read-out: Interleukin-8 (IL8), CXCL8 (gene 3576); assay: BSK_3C_IL8: BioMAP Diversity Plus: 3C Assay for Interleukin-8 (IL8) Biomarker Activity (AID 2283020); settings: primary human endothelial cells (HUVEC); actives raise or lower the signal
Outline: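 IL-8 was measured by ELISA in HUVEC cultures 24 h after chemical dosing, with gain or loss of signal fitted relative to DMSO. Parallel SRB total-protein staining tracked overt cytotoxicity.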

[7] = molecular target: human Thyroid Receptor alpha (THRa1), THRA (gene 7067) (UniProt P10827); assay: ATG_THRa1_TRANS: Attagene TRANS-FACTORIAL HepG2 Assay for human Thyroid Receptor alpha (THRa1) (AID 2283014; active = hit-call score of the fitted dose curve at least 0.9, where 1 is the maximum)
Chain of human Thyroid Receptor alpha (THRa1), THRA (gene 7067) (P10827 whole entry, looked up, the tested form may be a part): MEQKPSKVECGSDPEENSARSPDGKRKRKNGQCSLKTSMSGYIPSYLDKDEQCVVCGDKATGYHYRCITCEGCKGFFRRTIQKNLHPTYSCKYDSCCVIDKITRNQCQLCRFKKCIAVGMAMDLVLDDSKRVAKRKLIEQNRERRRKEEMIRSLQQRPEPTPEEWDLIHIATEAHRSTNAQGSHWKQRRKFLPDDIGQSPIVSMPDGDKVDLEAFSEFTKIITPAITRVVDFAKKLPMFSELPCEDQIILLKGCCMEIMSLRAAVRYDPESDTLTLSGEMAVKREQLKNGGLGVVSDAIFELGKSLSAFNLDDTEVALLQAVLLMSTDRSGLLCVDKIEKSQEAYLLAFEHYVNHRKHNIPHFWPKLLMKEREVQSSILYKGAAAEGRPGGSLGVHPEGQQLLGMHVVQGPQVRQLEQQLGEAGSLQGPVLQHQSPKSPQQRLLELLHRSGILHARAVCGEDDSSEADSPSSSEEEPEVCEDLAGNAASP
Outline: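 HepG2 cells transiently transfected with multiplexed GAL4-UAS reporter units for exogenous chimeric THRa1-Gal4; reporter mRNA measured 24 h after dosing by RT-PCR, 6-FAM labelling, HpaI digestion and capillary electrophoresis. Gain-of-signal fitted versus DMSO baseline.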

[8] = molecular target: human Retinoid X Receptor beta (RXRb), RXRB (gene 6257) (UniProt P28702); assay: ATG_RXRb_TRANS: Attagene TRANS-FACTORIAL HepG2 Assay for human Retinoid X Receptor beta (RXRb) (AID 2283013; active = hit-call score of the fitted dose curve at least 0.9, where 1 is the maximum)
Chain of human Retinoid X Receptor beta (RXRb), RXRB (gene 6257) (P28702 whole entry, looked up, the tested form may be a part): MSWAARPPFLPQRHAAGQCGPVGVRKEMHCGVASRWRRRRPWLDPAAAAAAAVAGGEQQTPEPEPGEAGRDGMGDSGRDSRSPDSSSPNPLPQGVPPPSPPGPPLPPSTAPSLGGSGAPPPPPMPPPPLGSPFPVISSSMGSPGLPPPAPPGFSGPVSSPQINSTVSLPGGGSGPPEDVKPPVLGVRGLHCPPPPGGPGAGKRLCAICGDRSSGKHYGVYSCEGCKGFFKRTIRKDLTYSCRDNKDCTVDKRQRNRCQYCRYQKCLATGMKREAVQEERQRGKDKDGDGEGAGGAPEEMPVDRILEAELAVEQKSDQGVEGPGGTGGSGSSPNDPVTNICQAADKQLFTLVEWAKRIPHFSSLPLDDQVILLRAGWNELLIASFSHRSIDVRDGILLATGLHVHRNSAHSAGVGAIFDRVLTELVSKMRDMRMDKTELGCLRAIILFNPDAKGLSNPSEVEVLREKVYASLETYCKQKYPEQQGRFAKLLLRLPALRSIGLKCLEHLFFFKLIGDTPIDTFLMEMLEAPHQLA
Outline: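 Readout is reporter transcript induction after 24 h dosing. It is measured by RT-PCR of total RNA followed by fluorescent capillary electrophoresis. HepG2 liver cells carry transfected multiple reporter units driven by an exogenous RXRb-Gal4 fusion; activity is relative to DMSO.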

Chain of E-selectin (Homo sapiens) (P16581 whole entry, looked up): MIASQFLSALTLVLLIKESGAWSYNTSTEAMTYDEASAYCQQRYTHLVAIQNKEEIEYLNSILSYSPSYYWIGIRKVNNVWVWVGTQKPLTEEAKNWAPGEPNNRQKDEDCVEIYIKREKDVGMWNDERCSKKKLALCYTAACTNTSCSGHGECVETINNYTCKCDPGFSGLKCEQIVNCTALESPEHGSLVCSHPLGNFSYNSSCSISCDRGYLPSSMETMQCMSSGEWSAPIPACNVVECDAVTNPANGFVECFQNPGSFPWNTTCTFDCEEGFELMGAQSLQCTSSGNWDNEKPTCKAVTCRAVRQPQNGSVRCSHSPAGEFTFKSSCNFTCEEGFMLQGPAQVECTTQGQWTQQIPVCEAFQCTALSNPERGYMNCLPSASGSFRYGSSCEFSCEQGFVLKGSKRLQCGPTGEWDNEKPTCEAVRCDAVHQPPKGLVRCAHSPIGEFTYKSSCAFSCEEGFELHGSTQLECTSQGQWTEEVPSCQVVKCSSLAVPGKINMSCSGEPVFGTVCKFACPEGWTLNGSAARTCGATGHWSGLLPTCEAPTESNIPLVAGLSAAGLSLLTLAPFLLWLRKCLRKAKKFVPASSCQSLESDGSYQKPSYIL

## CC1OC1C1CCC2(C)OC2C1 (configuration not stated)
[1]
  outcome: inactive
[2]
  outcome: inactive
[3]
  outcome: inactive
[4]
  outcome: inactive
[5]
  outcome: inactive
[6]
  outcome: inactive

## COC(=O)C1=C(C)NC(C)=C(C(=O)OCC(C)C)C1c1ccccc1[N+](=O)[O-] (configuration not stated)
[7]
  outcome: inactive

## NCCCN1CCN(CCCN)CC1
[8]
  outcome: inactive
[7]
  outcome: inactive

## N[C@H]1C(O)O[C@H](CO)[C@H](O)[C@@H]1O (some centres not stated)
[7]
  outcome: inactive

## c1ccc2c(c1)ccc1ncccc12
[1]
  AC50: 16.4 µM (active)
[2]
  AC50: 20 µM (active)
[3]
  AC50: 5.9 µM (active)
[4]
  outcome: inactive
[5]
  AC50: 20 µM (active)
[6]
  outcome: inactive

## S=C(NC1CCCCC1)NC1CCCCC1
[7]
  outcome: inactive
[1]
  outcome: inactive
[2]
  outcome: inactive
[3]
  outcome: inactive
[4]
  outcome: inactive
[5]
  outcome: inactive
[6]
  outcome: inactive

## C=CC=CC=CCCCCC
[7]
  outcome: inactive
[1]
  outcome: inactive
[2]
  outcome: inactive
[3]
  outcome: inactive
[4]
  outcome: inactive
[5]
  outcome: inactive
[6]
  outcome: inactive

## O=C(O)CCCCCCCCCC(=O)O
[8]
  outcome: inactive
[7]
  outcome: inactive

## CC(=O)OCCC1CCCCC1
[7]
  outcome: inactive

## CC(C)=CCC[C@H](C)CCO
[7]
  outcome: inactive

## CCCCCCCC[N+](C)(CCCCCCCC)CCCCCCCC
[7]
  outcome: inactive

## CCCC(C)CCC(C)=O (configuration not stated)
[8]
  outcome: inactive
[7]
  outcome: inactive

## COC(F)(F)C(F)(C(F)(F)F)C(F)(F)F
[7]
  outcome: inactive

## Cc1ccccc1C
[7]
  outcome: inactive

## COc1ccc(NC(C)=O)cc1N
[7]
  outcome: inactive

## COc1cc(C)ccc1C(C)C
[8]
  AC50: 100 µM (active)
[7]
  outcome: inactive

## c1cc(N(CC2CO2)CC2CO2)ccc1OCC1CO1 (configuration not stated)
[7]
  outcome: inactive

## Cn1c([N+](=O)[O-])cnc1COC(N)=O
[7]
  outcome: inactive

## CCO[Si](C)(OCC)OCC
[1]
  outcome: inactive
[2]
  outcome: inactive
[3]
  outcome: inactive
[4]
  outcome: inactive
[5]
  outcome: inactive
[6]
  outcome: inactive

## O=c1cc[nH]c(=S)[nH]1
[7]
  outcome: inactive

## CC(C)CC(O)Cc1ccccc1 (configuration not stated)
[8]
  outcome: inactive
[7]
  outcome: inactive

## O=c1[nH]nc(-c2ccc([N+](=O)[O-])o2)o1
[8]
  outcome: inactive
[7]
  outcome: inactive

## CCOC(=O)NNc1nncc2ccccc12
[7]
  outcome: inactive

## O=C(O)c1cc(Cl)cc([N+](=O)[O-])c1Cl
[7]
  outcome: inactive

## CC(C)C(=O)C(C)C
[7]
  outcome: inactive
[1]
  outcome: inactive
[2]
  outcome: inactive
[3]
  outcome: inactive
[4]
  outcome: inactive
[5]
  outcome: inactive
[6]
  outcome: inactive

## C=C[Si](OC(C)=O)(OC(C)=O)OC(C)=O
[1]
  outcome: inactive
[2]
  outcome: inactive
[3]
  outcome: inactive
[4]
  outcome: inactive
[5]
  outcome: inactive
[6]
  outcome: inactive

## OC1OCCOC1O (configuration not stated)
[7]
  outcome: inactive

## Nc1ccc(N)c(Cl)c1
[8]
  outcome: inactive
[1]
  AC50: 5.26 µM (active)
  outcome: inactive
[2]
  AC50: 20 µM (active)
  outcome: inactive
[3]
  AC50: 32.4 µM (active) and 31.9 µM (active)
[4]
  AC50: 26.1 µM (active) and 14.6 µM (active)
[5]
  AC50: 30.2 µM (active) and 31.4 µM (active)
[6]
  outcome: inactive

## CO[Si](OC)(OC)c1ccccc1
[7]
  outcome: inactive
[1]
  outcome: inactive
[2]
  outcome: inactive
[3]
  outcome: inactive
[4]
  outcome: inactive
[5]
  outcome: inactive
[6]
  outcome: inactive

## CCCCCCCOC(=O)CCC
[7]
  outcome: inactive

## CCOC(=O)c1ccccc1C(=C1C=C(Br)C(=O)C(Br)=C1)c1cc(Br)c(O)c(Br)c1
[1]
  AC50: 21 µM (active) and 19.9 µM (active)
[2]
  AC50: 4.38 µM (active) and 4.46 µM (active)
[3]
  AC50: 21.6 µM (active) and 20.9 µM (active)
[4]
  AC50: 15.5 µM (active) and 13.5 µM (active)
[5]
  AC50: 19.5 µM (active) and 16 µM (active)
[6]
  AC50: 20.2 µM (active) and 21.7 µM (active)

## C#CC1(O)CC[C@H]2[C@@H]3CCC4=CCCC[C@@H]4[C@H]3CC[C@@]21C (some centres not stated)
[8]
  outcome: inactive
[7]
  outcome: inactive
[1]
  AC50: 8.71 µM (active)
[2]
  AC50: 35.5 µM (active)
[3]
  AC50: 11 µM (active)
[4]
  AC50: 9.46 µM (active)
[5]
  AC50: 10.8 µM (active)
[6]
  AC50: 10.2 µM (active)
